Test results from PubChem BioAssay AID1851 (National Center for Advancing Translational Sciences (NCATS), 2009).
Values joined by “and” are separate entries in the source; they are usually repeats but may differ in a detail not shown here. Equal values may be shown once. About 2,600 (16%) of roughly 16,000 compounds were called active. Another 20% or so got no clear call; they are omitted. Only a sample is shown. A number with no mark means an inactive call. Calls follow the shape of the dose curve; as a rule, active = well fitted curve in the direction sought with a large enough effect; inconclusive = small, poorly fitted or top-dose-only effect, or effect the other way; inactive = no such curve, though single readings can be large or run the other way.

Target: Cytochrome P450 2D6 (Homo sapiens) (UniProt P10635)
Sequence (P10635 whole entry, looked up): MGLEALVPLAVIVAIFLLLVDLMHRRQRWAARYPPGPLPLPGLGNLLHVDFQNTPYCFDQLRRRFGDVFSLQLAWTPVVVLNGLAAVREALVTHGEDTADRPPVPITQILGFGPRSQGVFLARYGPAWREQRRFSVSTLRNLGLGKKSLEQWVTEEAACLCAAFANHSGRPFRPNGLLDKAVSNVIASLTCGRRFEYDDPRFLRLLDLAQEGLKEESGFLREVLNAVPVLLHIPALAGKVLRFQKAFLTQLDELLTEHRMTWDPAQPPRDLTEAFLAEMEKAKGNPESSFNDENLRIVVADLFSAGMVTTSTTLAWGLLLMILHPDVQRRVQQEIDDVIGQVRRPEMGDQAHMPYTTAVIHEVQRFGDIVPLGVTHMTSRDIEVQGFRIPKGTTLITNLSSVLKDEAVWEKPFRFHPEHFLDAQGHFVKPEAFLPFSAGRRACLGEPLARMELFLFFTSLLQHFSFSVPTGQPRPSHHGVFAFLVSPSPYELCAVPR
Test: Cytochrome panel assay with activity outcomes
Details: recombinant CYP, pro-luciferin dealkylation, luminescence, p450-cyp2d6; series mostly up to 57.1 µM; activity, negative = inhibition: at the top concentration
% is scaled to controls: 0 for no effect and ±100 for the full control effect.

Compared with `N[C@@H](Cc1c[nH]c2ccccc12)C(=O)O`, `CCOC(=O)C(C)n1cnc2c(oc3ccccc32)c1=O` (stereo unspecified) is lower in “activity, negative = inhibition” value: 0.396% for the first, -15.6% for the second.

Going from `COC(=O)Cn1cc(/C=N/NC(=O)c2ccc(C#N)cc2F)c2ccccc21` to `COC(=O)c1cn(NC(=O)c2ccc(F)cc2)c(=O)c2ccccc12`, the “activity, negative = inhibition” value falls from -18.6% to -22.3%.

Compared with `CC(C)c1cccc2cc3c(nc12)-c1cccc(=O)n1C3`, `Cc1noc2ncnc(Oc3ccc4ccccc4c3)c12` is higher in “activity, negative = inhibition” value: -18.8% for the first, -14.9% for the second.

Going from `N#Cc1ccc(C(=O)Nc2ccc(N3CCN(C(=O)c4ccco4)CC3)cc2)c(F)c1` to `O=C(CSc1ccccc1)Nc1ccc(NC(=O)c2ccco2)cc1`, the “activity, negative = inhibition” value falls from -13.1% to -28.8%.

First: COc1ccc(CNc2nc(-c3c(C)noc3C)nc3ccccc23)c(OC)c1
Second: COc1ccc(CNc2nc(-c3ccc(C(=O)N(C)C)cc3)nc3ccccc23)c(OC)c1
The “activity, negative = inhibition” value of the first is higher: -13.2% for the first, -13.4% for the second.

Compared with `Cc1cc(NC(=O)c2ccccc2Cl)no1`, `Cc1ccccc1C(=O)NNC(=O)c1ccc(F)cc1` is lower in “activity, negative = inhibition” value: 4.14% for the first, 0.144% for the second.

First: O=C(NNC(=O)c1ccccc1-n1cccc1)c1ccc(Cl)c(Cl)c1
Second: COc1cccc(NC(=O)c2oc3ccccc3c2NC(=O)c2ccc3c(c2)OCO3)c1
The “activity, negative = inhibition” value of the first is lower: -3.18% for the first, 1.82% for the second.

Going from `CCOc1ccc(NC(=O)c2nnn(CC(=O)Nc3ccccc3OC)c2N)cc1` to `CCOC(=O)c1oc2ccccc2c1NC(=O)c1ccc(S(=O)(=O)N(C)C)cc1`, the “activity, negative = inhibition” value rises from -6.24% to 15%.

Compared with `COc1ccc(N2CCN(CCNC(=O)C3CCN(S(=O)(=O)c4cccs4)CC3)CC2)cc1`, `CC(=O)NC(C)C(c1cccs1)N1CCN(c2ccccc2)CC1` (stereo unspecified) is lower in “activity, negative = inhibition” value: -18.9% for the first, -28% for the second.

Compared with `COc1ccc(NC(=O)N2CC3(CCN(S(C)(=O)=O)CC3)C2)cc1`, `COc1ccc(NC(=O)c2ncn[nH]2)cc1` is higher in “activity, negative = inhibition” value: -6.07% for the first, 4.49% for the second.

First: CC(=O)c1ccc(-n2nnnc2SCC(=O)Nc2cccc(NC(=O)c3ccco3)c2)cc1
Second: O=C(Nc1cccc(OC(=O)c2ccco2)c1)c1ccco1
The “activity, negative = inhibition” value of the first is higher: -16% for the first, -29.5% for the second.

Going from `O=C(Nc1cccc(-c2nc3ncccc3o2)c1)c1sc2ccccc2c1Cl` to `O=C(Nc1cccc(-c2nc3ncccc3o2)c1)c1sc2cc(Cl)ccc2c1Cl`, the “activity, negative = inhibition” value rises from -15.4% to -2.66%.

Going from `O=C(Nc1nnc(SCc2ccc(Cl)cc2)s1)c1ccco1` to `COCCN(C(=O)c1ccco1)c1nnc(-c2ccc(OC)cc2)s1`, the “activity, negative = inhibition” value falls from -2.39% to -15.8%.

Compared with `COC(=O)C(C)(C(=O)OC)c1ccc([N+](=O)[O-])cn1`, `COC(=O)c1[nH]c2cc(OC)ccc2c1NC(=O)c1nonc1C` is higher in “activity, negative = inhibition” value: -21.4% for the first, 21.6% for the second.

Going from `Cc1c(Cl)c([N+](=O)[O-])nn1CC(=O)Nc1c(C)n(C)n(-c2ccccc2)c1=O` to `Cc1ccc(OCC(=O)Nc2ccc(Cl)cc2)c(-n2nc3ccccc3n2)c1`, the “activity, negative = inhibition” value falls from -0.891% to -6.55%.

Compared with `Cc1ccc(NC(=O)CCc2c(C)nc3ncnn3c2C)nc1`, `COc1ccc(-n2c(=O)c(C)nc3cncnc32)cc1` is lower in “activity, negative = inhibition” value: 4.12% for the first, -4.11% for the second.

Compared with `CC(=O)c1cccc(NC(=O)c2csc(-n3nc(C)cc3C(F)(F)F)n2)c1`, `Cc1nc(C(=O)Nc2ccc(Cl)cc2Cl)nn1-c1cc(OC(C)C)c(Cl)cc1Cl` is higher in “activity, negative = inhibition” value: -23.6% for the first, -4.13% for the second.

Compared with `COC(=O)[C@@]1(Cc2ccc(OC)cc2)[C@@H]2[C@@H](CC(=O)[C@H]2CC(=O)C(=O)N(C)C)CN1C(=O)c1ccccc1`, `COc1ccc(OC)c(Nc2nc(-c3sc(NC(=O)c4ccccc4)nc3C)cs2)c1` is lower in “activity, negative = inhibition” value: -1.73% for the first, -16.5% for the second.

Compared with `CN1CCN(c2nc3cc(C(F)(F)F)ccc3n3cccc23)CC1`, `FC(F)(F)c1cnc(N2CCC(=NOCc3ccc(Cl)cc3)CC2)c(Cl)c1` is higher in “activity, negative = inhibition” value: -20.9% for the first, -2.76% for the second.

First: CCCCCCN(CCCCCC)C(=O)Cc1c(-c2ccc(Cl)cc2)[nH]c2ccc(Cl)cc12
Second: Cc1cc(=O)c2cc(Cl)ccc2[nH]1
The “activity, negative = inhibition” value of the first is lower: -9.91% for the first, -6.42% for the second.

Compared with `CCOc1ccc2[nH]c(=O)c(CN(CCc3ccccc3)C(=O)N3CCOCC3)cc2c1`, `Cc1nc2cnc(Nc3ccccc3)nc2n(CCc2ccccc2)c1=O` is higher in “activity, negative = inhibition” value: -16.1% for the first, -2.78% for the second.

Compared with `N#C/C(=C\c1ccccc1)c1nc2ncccc2[nH]1`, `COc1ccc2oc(C(=O)c3ccccc3)c(N)c2c1` is higher in “activity, negative = inhibition” value: -21% for the first, -15% for the second.

Compared with `c1ccc(-c2ccc(C3=Nn4c(Cn5nnc6ccccc65)nnc4SC3)cc2)cc1`, `O=c1c(-c2nc3ccccc3s2)cccn1Cc1ccc(Cl)cc1` is lower in “activity, negative = inhibition” value: -6.94% for the first, -12.9% for the second.

Going from `COC(=O)N1CC(=O)N(OC)C1c1ccc(Cl)cc1Cl` (stereo unspecified) to `CCCCOC(=O)Nc1ccc(C)c(Cl)c1`, the “activity, negative = inhibition” value falls from 3.25% to -20.5%.

Going from `CCS(=O)(=O)Nc1ccc(C2=NN(C(=O)c3ccco3)C(c3ccc(C)cc3)C2)cc1` (stereo unspecified) to `CCOC(=O)C1C(=O)C=C(c2ccc(NS(C)(=O)=O)cc2)CC1c1ccco1` (stereo unspecified), the “activity, negative = inhibition” value falls from -12.4% to -19.3%.

Compared with `CC(=O)NNc1nc2ccccc2s1`, `CCc1nnc(NC(=O)CSc2nc(C3CCCCC3)nc3ccccc23)s1` is lower in “activity, negative = inhibition” value: -0.0209% for the first, -17% for the second.

Going from `COCCN1C(=O)C(=O)/C(=C(/O)c2cccc(OC)c2)C1c1ccc(C)o1` (stereo unspecified) to `COc1ccc(-n2c(=O)c(C)nc3cnc(N(C)C)nc32)cc1`, the “activity, negative = inhibition” value falls from 5.43% to 3.79%.

First: CCOC(=O)c1[nH]c2cc(OC)c(OC)cc2c1NC(=O)c1ccc2c(c1)OCO2
Second: Cc1ccc2c(c1)-c1c(cnn1CC(=O)O)CO2
The “activity, negative = inhibition” value of the first is lower: -1.54% for the first, 12.2% for the second.

Going from `N#Cc1cccc(NC(=O)N2CCCC3(CCN(C(=O)c4cnccn4)CC3)C2)c1` to `Cc1cccc(NC(=O)C2(c3ccc([N+](=O)[O-])cc3)CCCC2)c1`, the “activity, negative = inhibition” value falls from -0.699% to -29.8%.

First: O=C(O)CCC(=O)N1CCC[C@H]1C(=O)O
Second: N[C@H](CCCC(=O)O)C(=O)O
The “activity, negative = inhibition” value of the first is higher: 15.4% for the first, 2.55% for the second.

Going from `Cc1ccc2c(c1)N(CCC(=O)NCC1CCCO1)C(=O)CO2` (stereo unspecified) to `CN(C)CCOC(=O)C1(c2ccccc2)CCOCC1`, the “activity, negative = inhibition” value falls from -13.4% to -21.6%.

First: Nc1ccccc1Oc1ncc(C(F)(F)F)cc1Cl
Second: Cc1nn2c([nH]c(=O)c3ccccc32)c1C=O
The “activity, negative = inhibition” value of the first is lower: -15.3% for the first, -2.19% for the second.

First: CCC(C)Nc1nc(OCC(F)(F)F)nc(OCC(F)(F)F)n1 (stereo unspecified)
Second: C=CCNc1cnn(-c2ccc(C)cc2)c(=O)c1Cl
The “activity, negative = inhibition” value of the first is higher: 5.26% for the first, 0.192% for the second.

Compared with `NS(=O)(=O)c1ccc(NS(=O)(=O)c2ccc(NC(=O)c3ccc(-c4ccccc4)cc3)cc2)cc1`, `O=C(/C=C/c1ccc(Cl)cc1)Nc1ccc(N2CCCCC2)cc1` is lower in “activity, negative = inhibition” value: 6.6% for the first, -1.69% for the second.

Compared with `O=C(O)[C@H](Cc1c[nH]c2ccccc12)N1C(=O)c2ccccc2C1=O`, `O=C1NC(=O)[C@@](Cc2ccccc2)(c2cccnc2)N1` is higher in activity, negative = inhibition: -2.59% [at 11.4 µM] for the first, 1.34% [at 11.4 µM] for the second.

First: COC(=O)CCCC(=O)O
Second: Cn1c(=O)c2c(nc(Cc3ccccc3)n2CC(=O)O)n(C)c1=O
The activity, negative = inhibition of the first is higher: 8.35% [at 11.4 µM] for the first, 3.84% [at 11.4 µM] for the second.

Compared with `O=[N+]([O-])c1ccc2c(c1)Cc1cc(N=Cc3ccc4c(c3)OCO4)ccc1-2`, `CC(C)CO/N=C1/C[C@@H](O)[C@@H](O)[C@@H]2[C@@H]3C(=O)N(Cc4ccc5c(c4)OCO5)C(=O)[C@H]3CC[C@H]12` is lower in activity, negative = inhibition: -11.6% [at 11.4 µM] for the first, -12.3% [at 11.4 µM] for the second.

Work on `Cc1ccc(S(=O)(=O)Nc2ccccc2C(=O)c2ccc(C)c(C)c2)cc1` yielded an activity, negative = inhibition of 2.37% [at 11.4 µM].

With `c1ccc2c(CN3CCN(Cc4c[nH]c5ccccc45)CC3)c[nH]c2c1` the AC50 was 2.51 µM (active).
`COc1ccc(CNc2nc(-c3ccccc3CN(C)C)nc3ccccc23)c(OC)c1` was tested, and the AC50 was 10 µM (active).
`COc1ccccc1CNc1nc(-c2ccccc2CN(C)C)nc2ccccc12` was tested, and the AC50 was 10 µM (active).
With `N[C@@H](CO)C(=O)NNCc1ccc(O)c(O)c1O` the AC50 was “inactive”.
In the case of `CC(C)C(NS(=O)(=O)c1cccs1)C(=O)NCCN1CCN(c2ccccc2)CC1` (stereo unspecified), the AC50 was 14.1 µM (active).
In the case of `Cc1ccc(SCC(=O)Nc2cccc(NC(=O)c3ccco3)c2)cc1`, the AC50 was 20 µM (active).
`O=C(CSc1ccc(Cl)cc1)Nc1cccc(NC(=O)c2ccco2)c1` was tested, and the AC50 was 6.31 µM (active).
For `O=C(CSc1ccc(Cl)cc1)Nc1cccc(-c2nc3ncccc3o2)c1`, the AC50 was 8.91 µM (active).
In the case of `CCCCN(C)Cc1c(C)[nH]c2ccc(Cl)cc2c1=O`, the AC50 was 3.16 µM (active).
For `N#C/C(=C\c1ccc(Cl)cc1)c1nc2ncccc2[nH]1`, the AC50 was 12.6 µM (active).
In the case of `COc1cccc2c1OC[C@@H](CO)[C@H]2N(C)C(=O)Nc1ccc(Cl)cc1Cl`, the AC50 was 3.55 µM (active).
In the case of `Cc1cc2nc(SCCOC(=O)Nc3ccc(Cl)cc3)nc(C)c2cc1C`, the AC50 was 8.91 µM (active).
For `Clc1ccc(CCNc2nc3ccccc3s2)cc1`, the AC50 was 3.55 µM (active).
`COC(=O)c1[nH]c2cc(OC)ccc2c1NC(=O)c1ccc2c(c1)OCO2` was tested, and the AC50 was 22.4 µM (active).
In the case of `CCOC(=O)c1oc2ccccc2c1NC(=O)c1ccc2c(c1)OCO2`, the AC50 was 3.55 µM (active).
For `Cc1ccc2c(c1)N(CC(=O)NC1CCCc3ccccc31)C(=O)CO2` (stereo unspecified), the AC50 was 12.6 µM (active).
With `O=C(NCCC[N+]1=CC=N[C@H]1c1ccccc1)N1CCCc2nc(-c3ccc(Br)cc3)ccc21` the AC50 was 0.0794 µM (active).
For `CCN(CC)CCOC(=O)C1(c2ccc([N+](=O)[O-])cc2)CCCC1`, the AC50 was 3.98 µM (active) and 5.01 µM (active).
`COC(=O)c1ccccc1NC(=O)c1ccc(F)cc1` was tested, and the AC50 was 5.01 µM (active).
`COC(=O)c1ccc(NC(=O)c2ccccc2NS(=O)(=O)c2ccccc2)cc1` was tested, and the AC50 was 15.8 µM (active).
For `C=CCNCCCCOc1c(Cl)cc(C)cc1Br`, the AC50 was 0.178 µM (active).
For `COCCCNCCCCOc1c(Cl)cc(C)cc1Br`, the AC50 was 0.708 µM (active).

Going from `Cc1ccc(C(=O)c2ccc(CC(=O)O)n2C)cc1` to `CCc1cccc(CC)c1NC(=O)CN(CC(=O)O)CC(=O)O`, the “activity, negative = inhibition” value rises from -7.75% [at 25.6 µM] to 11% [at 25.6 µM].

`C/C=C\C(=O)N(CC)c1ccccc1C` was tested, and the “activity, negative = inhibition” value was 5.93% [at 25.6 µM].

For `COc1ccc(-c2ccc3c(n2)CCCN3C[C@H](O)CN2CCCc3nc(-c4ccc(Br)cc4)ccc32)cc1`, the activity, negative = inhibition was -3.82% [at 11.4 µM] and -13% [at 11.4 µM].
